Source: PubChem
CYP2C19 inhib = inhibitors of human CYP2C19; CYP2C19 Supersomes, luciferin-H EGE luminescence, 30 min; P33261; inhibition, % at 5 µM; actives 21% (n = 96,000);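 active means CYP2C19 inhibition above a set limit at 5 µM in the primary screen, cut at about 50% in these data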;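 further: plate controls were negative control wells for no effect and 2.5 mM tranylcypromine positive control for full effect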
CYP2C9 act = CYP2C9 (human) activation. P11712. recombinant CYP2C9, luciferin-H conversion, luminescence; hits give high values; factor 1 = untreated enzyme, 0 = blocked. activation factor at 5 µM. actives 1.4% (n = 96,000). AID 1024;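 active means activation factor of 2 or more for CYP2C9 at a 5 µM dose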;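 further: 0 = sulfaphenazole-blocked wells and 1 = vehicle-only wells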
Target sequence (P11712 whole entry, looked up): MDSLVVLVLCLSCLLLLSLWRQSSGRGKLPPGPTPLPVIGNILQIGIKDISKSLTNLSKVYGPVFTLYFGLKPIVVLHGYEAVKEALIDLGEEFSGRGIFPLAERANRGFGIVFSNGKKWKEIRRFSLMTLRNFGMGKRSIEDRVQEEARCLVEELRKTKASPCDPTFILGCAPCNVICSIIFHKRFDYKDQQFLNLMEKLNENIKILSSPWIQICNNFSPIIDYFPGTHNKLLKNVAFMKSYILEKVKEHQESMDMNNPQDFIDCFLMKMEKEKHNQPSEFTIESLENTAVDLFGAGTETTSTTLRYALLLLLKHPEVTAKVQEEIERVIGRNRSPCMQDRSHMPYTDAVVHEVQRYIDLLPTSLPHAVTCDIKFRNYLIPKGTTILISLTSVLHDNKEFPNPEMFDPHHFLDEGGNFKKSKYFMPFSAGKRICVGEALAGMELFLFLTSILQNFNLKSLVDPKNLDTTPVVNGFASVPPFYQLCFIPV
MRP1 act = MRP-1 activation. viability increase, % at 10 µM. H69AR cells + doxorubicin, viability rescue, CellTiter-Glo. actives 0.61% (n = 140,000);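 active means viability gain under doxorubicin at or above a set limit, the compound median plus 3 SD, cut at about 4.7% in these data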;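 further: MRP-1 overexpressing cells given doxorubicin 25 µM after compound pretreatment; 18-22 h compound pretreatment then 72 h with doxorubicin before readout; 0% = doxorubicin-only wells and 100% = vehicle-treated cells without doxorubicin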
MRP resist rev = reverses drug resistance mediated by MRP. H69AR cells + 2 uM doxorubicin, CellTiter-Glo, 72 h. AID 602. differential viability (reversal), % at 10 µM. actives 0.04% (n = 85,000);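 active means viability drop by adding the cancer drug above about 55%, with treated viability meeting a 40% cutoff, limit read from the data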;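 further: viability without doxorubicin minus viability with 2 µM doxorubicin for each compound; larger differential means the compound sensitizes cells more to doxorubicin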
CYP2C19 activ = activators of human cytochrome P450 2C19. P33261. recombinant CYP2C19, luciferin-H EGE luminescence; hits give high values; 0 = fully inhibited enzyme, 1 = untreated enzyme. activation factor at 5 µM. 96,000 tested, under 10 active. AID 1025;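 active means activation factor of at least 2 at 5 µM in the primary screen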;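 further: 0 = wells with 2.5 mM tranylcypromine and 1 = vehicle-only wells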
CYP2C9 inh = human CYP2C9 inhibition. CYP2C9 Supersomes, luciferin-H conversion, luminescence. P11712. actives 20% (n = 96,000). inhibition, % at 5 µM;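 active means blocking of liver enzyme CYP2C9 beyond about 50% at 5 µM, limit read from the data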
* hit, by the source's call; . = not tested or not shown. Compounds with a hit are over-represented: about 21% of the library has one in this group of screens.

SMILES | CYP2C19 inhib | CYP2C9 act | MRP1 act | MRP resist rev | CYP2C19 activ | CYP2C9 inh
CS(=O)(=O)N1CCN(c2ccccc2NC(=O)c2ccc(Cl)cc2)CC1 | 4 | 0.9 | 0 | 4 | 1 | 14
CSc1nc2ccc(S(=O)(=O)NC3CCCCC3)cc2s1 | 74* | 0.7 | -4 | 3 | 0.3 | 31
CC1CCCN(C(c2cccs2)c2nnnn2Cc2ccccc2)C1 (centres undefined) | 86* | 0.7 | -3 | 9 | 0.1 | 27
CNc1nc(N2CCc3ccccc32)ncc1F | 82* | 0.8 | 0 | 1 | 0.2 | 24
CCOc1ccc(C(=O)/C=C/c2ccc(SC)cc2)cc1 | 62* | 0.7 | -6 | . | 0.4 | 28
CCOC(=O)c1ccc(S(=O)(=O)NNC(=O)COc2ccc(C)cc2)cc1 | . | . | -3 | . | . | .
Clc1ccc(-c2nnc3sc(Cc4cccs4)nn23)c(Cl)c1 | 87* | 0.2 | 0 | -7 | 0.1 | 78*
O=C(CSc1nc2ccccc2c(=O)n1Cc1ccco1)NCc1ccccc1 | . | . | . | 8 | . | .
Cc1cc(C)c2c(-n3cccc3)c(C(=O)NNS(=O)(=O)c3ccc(Br)cc3)sc2n1 | . | . | -3 | . | . | .
Oc1cc(-c2ccccc2)c2ccccc2c1 | . | . | -1 | . | . | .
Cc1nnc(NC(=O)c2sc3ccccc3c2Cl)s1 | 19 | 0.4 | 0 | -3 | 0.8 | 55*
COc1ccc(CCn2c(-c3ccco3)nc3nc4ccccc4nc32)cc1 | 83* | 0.2 | -4 | -11 | 0.2 | 82*
O=C(CN(C(=O)c1cc2c(s1)CCC2)C1CCCC1)NCc1cccs1 | 66* | 0.2 | -3 | -7 | 0.3 | 82*
CCC(=O)N(Cc1cc2cc(OC)ccc2[nH]c1=O)c1ccc(C)cc1C | 33 | 0.5 | -2 | . | 0.7 | 55*
FC(F)(F)c1cc(C(F)(F)F)c2ccc(N3CCN(c4ccc(Cl)cc4)CC3)nc2n1 | 15 | 0.7 | 0 | . | 0.8 | 28
O=S(=O)(c1cnccc1N1CCN(/N=C/c2ccc(Cl)cc2)CC1)N1CCCCC1 | 33 | 0.4 | 0 | . | 0.7 | 60*
COc1cccc(NC(=O)c2ccccc2-c2nc(-c3cccc(C)c3)no2)c1 | 36 | 0.4 | -2 | -14 | 0.6 | 61*
COc1ccccc1NC(=O)COC(=O)C1CCN(/C=C/C(=O)C(F)(F)F)CC1 | . | . | -1 | . | . | .
c1ccc(N2CCN(Cc3ccsc3)CC2)nc1 | 17 | 1 | 0 | 4 | 0.8 | 5
CCCN(N=Nc1cccc([N+](=O)[O-])c1)c1cccc([N+](=O)[O-])c1 | 11 | 0.3 | 1 | -1 | 0.9 | 74*
O=C(NCc1cccc(F)c1)c1ccc(N2C(=O)Cn3c(cc4sccc43)C2=O)cc1 | . | . | 1 | . | . | .
CCc1nnc(NC(=O)c2ccc(Cl)c(S(=O)(=O)N3CCc4ccccc43)c2)s1 | 75* | 0.2 | -2 | . | 0.3 | 81*
O=C(Nc1ncc(Br)s1)C1CCCN1S(=O)(=O)c1cccc2cccnc12 (centres undefined) | 14 | 0.6 | -4 | . | 0.9 | 40
Cc1ccc(NC(=O)CS(=O)(=O)c2cn(C)c3ccccc23)c(C)c1 | . | . | . | -4 | . | .
Cc1ccc(NC(=S)c2nc3ccccc3[nH]2)cc1 | 89* | 0.6 | -2 | . | 0.1 | 38
SMILES | CYP2C19 inhib | CYP2C9 act | MRP1 act | MRP resist rev | CYP2C19 activ | CYP2C9 inh
O=C(O)CCC(=O)Nc1nnc(C(F)(F)F)s1 | -1 | 1.1 | 0 | 4 | 1 | -5
Cc1cc(NC(c2cccnc2)c2ccc3cccnc3c2O)no1 (centres undefined) | 30 | 0.7 | -2 | -9 | 0.7 | 34
CC(=O)c1c(C)nc2sc3c(=N)n(N)cnc3c2c1-c1ccc(Cl)cc1 | . | . | -2 | . | . | .
CCOC(=O)Cc1cnc(NC(=O)Cn2nnc(-c3ccc(OCC)cc3)n2)s1 | 66* | 0.2 | -1 | 3 | 0.3 | 85*
COc1ccc(S(=O)(=O)N2CCN(CC(=O)Nc3cccc(F)c3)CC2)cc1 | 54* | 1.4 | -2 | -3 | 0.5 | -37
O=C(NC1CCCC1)c1sc(=S)n2c1[nH]c(=O)c1ccccc12 | 28 | 0.1 | -2 | -34 | 0.7 | 93*
COCCN1Cc2cccc(C(=O)Nc3cccc(C)c3C)c2C1=O | 22 | 0.7 | -2 | -7 | 0.8 | 29
CC(=O)Cc1nsc(NC(=O)c2ccc(-c3ccccc3Cl)o2)n1 | 24 | 0.7 | -2 | . | 0.8 | 29
CCN(CC(=O)Nc1ccc2c(c1)OCCO2)S(=O)(=O)c1cccs1 | 62* | 0.2 | -2 | . | 0.4 | 85*
CCC(=O)N1CCN(c2nc(-c3ccccc3)c3c(c2C#N)CCCC3)CC1 | 83* | 0.3 | -4 | 6 | 0.2 | 69*
CCOC(=O)C1CCN(Cc2ccc(Cl)c(Cl)c2)CC1 | 36 | 0.5 | -1 | 15 | 0.6 | 51*
NC(=O)CSc1nc2ccccc2n1Cc1ccccc1F | 57* | 1 | -3 | 11 | 0.4 | -1
Cc1ccc(CCNC(=O)Cn2cccc2)cc1 | 76* | 0.8 | 0 | -11 | 0.2 | 22
CCCCn1c(SCC(=O)Nc2cc(C(F)(F)F)ccc2Cl)nnc1C(CC)N(C)C (centres undefined) | . | . | -3 | . | . | .
O=C(COC(=O)c1ccc(Cl)s1)c1cc2ccccc2o1 | 70* | 0.6 | 0 | . | 0.3 | 43
Cc1nn(-c2ccccc2)c(/N=C/c2ccc(O)cc2)c1-c1ccccc1 | . | . | -1 | . | . | .
O=C(/C=C/c1ccccc1Cl)c1cccnc1 | 54* | 0.9 | 2 | -5 | 0.5 | 13
COc1ccc(NC(=O)CCS(=O)(=O)c2cccc3nonc23)c(OC)c1 | 44 | 0.9 | 0 | 17 | 0.6 | 8
O=C1CCCC(=O)C1=Cc1c[nH]c2ccccc12 | 8 | 0.8 | -2 | . | 0.9 | 15
CC(=O)Nc1ccc(OC(=O)c2cc([N+](=O)[O-])ccc2Cl)cc1 | 2 | 1.6 | -2 | . | 1 | -58
Cn1cnnc1SCc1ccc(F)c2ccccc12 | 56* | 1.1 | 0 | 5 | 0.4 | -13
O=C(COc1ccc(Cl)cc1Cl)NC(=S)N1CCCc2ccccc21 | 60* | 0.4 | -4 | . | 0.4 | 62*
CC(=O)N1N=C(c2ccc(Cl)cc2)OC1c1ccc(C(C)C)cc1 (centres undefined) | 55* | 0.8 | 4 | 14 | 0.5 | 22
